Of roughly 7,900 targets only a part is listed; those with a hit were picked by preference. About 0.6% of all pairs of compound and target were hits. Values without a mark were called inactive.
compound: Cc1ccc(C(=O)N(CCCN)[C@@H](c2nc3cc(Cl)ccc3c(=O)n2Cc2ccccc2)C(C)C)cc1 [ispinesib]; test: log2 fold change, soluble protein after heating vs DMSO (PISA); higher = thermal stabilisation; K562 cells, 10 uM, 30 min; active = over 0.2 and 3.5 SD of the protein, either way, in both replicates (recomputed)
Method in brief: (§1)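 Quantification of soluble protein used TMTpro 16plex LC-MS/MS, with channel sums equalised. Samples were the supernatant after 21,000xg for 90 min of pooled aliquots from K562 cells (2×10^6 cells/mL) treated with 10 μM compound for 30 min, heated for 3 min over 48°C-58°C, and extracted in PBS with 0.5% NP-40 at 4°C. Values, from duplicates, describe thermal stability against control samples on a log2 fold-change scale.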

Chain of UniProt Q13901 (Q13901 whole entry, looked up): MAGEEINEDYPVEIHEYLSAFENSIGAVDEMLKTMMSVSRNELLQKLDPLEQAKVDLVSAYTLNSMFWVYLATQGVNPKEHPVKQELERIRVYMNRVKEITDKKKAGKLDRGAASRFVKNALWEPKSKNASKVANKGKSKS
Chain of UniProt P46527 (P46527 whole entry, looked up): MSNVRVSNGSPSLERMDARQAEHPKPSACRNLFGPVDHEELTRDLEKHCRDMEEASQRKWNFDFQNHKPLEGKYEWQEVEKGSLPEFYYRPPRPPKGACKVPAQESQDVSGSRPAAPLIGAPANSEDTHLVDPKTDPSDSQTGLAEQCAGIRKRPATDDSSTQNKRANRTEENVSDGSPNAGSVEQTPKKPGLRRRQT
Chain of UniProt Q14790 (Q14790 whole entry, looked up): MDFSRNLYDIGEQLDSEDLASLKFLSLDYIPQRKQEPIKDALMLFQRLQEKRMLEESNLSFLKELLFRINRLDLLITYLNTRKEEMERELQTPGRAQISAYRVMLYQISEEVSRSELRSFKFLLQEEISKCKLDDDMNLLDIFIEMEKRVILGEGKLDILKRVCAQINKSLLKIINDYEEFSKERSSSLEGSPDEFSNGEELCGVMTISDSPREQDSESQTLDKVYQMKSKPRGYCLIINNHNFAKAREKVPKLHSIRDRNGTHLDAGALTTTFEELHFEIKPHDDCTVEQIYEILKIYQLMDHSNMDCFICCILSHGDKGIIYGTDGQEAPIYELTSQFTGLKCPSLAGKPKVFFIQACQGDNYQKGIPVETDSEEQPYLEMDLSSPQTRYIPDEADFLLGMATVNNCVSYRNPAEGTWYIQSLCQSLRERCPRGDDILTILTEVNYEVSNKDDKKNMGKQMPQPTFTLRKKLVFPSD
Chain of UniProt Q9NPF2 (Q9NPF2 whole entry, looked up): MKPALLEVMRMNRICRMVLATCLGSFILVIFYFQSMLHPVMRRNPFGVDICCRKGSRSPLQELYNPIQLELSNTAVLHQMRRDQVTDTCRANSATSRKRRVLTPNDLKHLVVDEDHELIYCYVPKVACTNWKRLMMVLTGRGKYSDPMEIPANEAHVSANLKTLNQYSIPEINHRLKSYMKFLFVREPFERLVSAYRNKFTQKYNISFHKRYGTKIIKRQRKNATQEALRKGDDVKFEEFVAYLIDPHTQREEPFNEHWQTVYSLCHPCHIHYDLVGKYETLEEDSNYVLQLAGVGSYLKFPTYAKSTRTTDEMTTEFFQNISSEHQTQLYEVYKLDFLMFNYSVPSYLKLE
Chain of UniProt Q53ET0 (Q53ET0 whole entry, looked up): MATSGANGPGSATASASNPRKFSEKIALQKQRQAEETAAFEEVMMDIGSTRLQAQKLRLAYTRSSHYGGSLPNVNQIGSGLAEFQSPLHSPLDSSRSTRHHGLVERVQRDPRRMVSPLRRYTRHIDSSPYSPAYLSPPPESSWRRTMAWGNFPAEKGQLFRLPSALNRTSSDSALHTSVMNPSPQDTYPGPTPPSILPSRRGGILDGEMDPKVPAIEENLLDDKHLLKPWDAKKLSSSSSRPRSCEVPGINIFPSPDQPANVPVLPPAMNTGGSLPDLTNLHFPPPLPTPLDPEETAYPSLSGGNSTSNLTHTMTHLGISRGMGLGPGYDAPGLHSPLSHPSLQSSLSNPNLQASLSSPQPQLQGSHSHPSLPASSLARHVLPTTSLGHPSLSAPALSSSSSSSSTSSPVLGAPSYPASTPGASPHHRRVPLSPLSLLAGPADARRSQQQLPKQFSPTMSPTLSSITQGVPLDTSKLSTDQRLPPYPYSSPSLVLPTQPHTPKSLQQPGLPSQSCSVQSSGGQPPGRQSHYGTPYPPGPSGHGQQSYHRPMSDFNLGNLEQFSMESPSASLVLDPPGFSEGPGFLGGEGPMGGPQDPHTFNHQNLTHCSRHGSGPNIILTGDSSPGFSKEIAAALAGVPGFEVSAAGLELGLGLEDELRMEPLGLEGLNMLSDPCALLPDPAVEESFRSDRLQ
Chain of UniProt Q9H9S4 (Q9H9S4 whole entry, looked up): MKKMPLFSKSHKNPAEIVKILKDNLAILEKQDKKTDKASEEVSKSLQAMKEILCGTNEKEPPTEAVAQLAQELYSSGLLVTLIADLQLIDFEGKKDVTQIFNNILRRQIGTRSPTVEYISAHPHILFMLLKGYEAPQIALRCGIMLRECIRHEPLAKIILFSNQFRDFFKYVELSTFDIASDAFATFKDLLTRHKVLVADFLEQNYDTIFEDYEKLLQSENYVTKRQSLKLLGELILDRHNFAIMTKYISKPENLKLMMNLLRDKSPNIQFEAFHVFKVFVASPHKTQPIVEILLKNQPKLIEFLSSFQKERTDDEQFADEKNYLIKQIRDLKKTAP
Chain of UniProt Q7Z4R8 (Q7Z4R8 whole entry, looked up): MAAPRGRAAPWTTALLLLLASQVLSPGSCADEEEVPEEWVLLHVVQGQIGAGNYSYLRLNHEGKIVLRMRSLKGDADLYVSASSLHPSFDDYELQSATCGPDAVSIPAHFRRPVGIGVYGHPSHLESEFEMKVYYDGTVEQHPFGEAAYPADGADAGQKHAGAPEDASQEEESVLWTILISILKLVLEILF
Chain of UniProt P24863 (P24863 whole entry, looked up): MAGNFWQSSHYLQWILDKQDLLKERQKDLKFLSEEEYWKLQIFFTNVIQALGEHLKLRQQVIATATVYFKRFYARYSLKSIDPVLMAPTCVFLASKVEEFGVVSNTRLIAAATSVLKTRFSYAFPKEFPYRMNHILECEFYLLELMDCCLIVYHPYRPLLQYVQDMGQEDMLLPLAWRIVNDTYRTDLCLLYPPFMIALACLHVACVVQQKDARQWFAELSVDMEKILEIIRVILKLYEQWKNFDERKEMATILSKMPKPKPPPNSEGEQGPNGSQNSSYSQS
Chain of UniProt Q14677 (Q14677 whole entry, looked up): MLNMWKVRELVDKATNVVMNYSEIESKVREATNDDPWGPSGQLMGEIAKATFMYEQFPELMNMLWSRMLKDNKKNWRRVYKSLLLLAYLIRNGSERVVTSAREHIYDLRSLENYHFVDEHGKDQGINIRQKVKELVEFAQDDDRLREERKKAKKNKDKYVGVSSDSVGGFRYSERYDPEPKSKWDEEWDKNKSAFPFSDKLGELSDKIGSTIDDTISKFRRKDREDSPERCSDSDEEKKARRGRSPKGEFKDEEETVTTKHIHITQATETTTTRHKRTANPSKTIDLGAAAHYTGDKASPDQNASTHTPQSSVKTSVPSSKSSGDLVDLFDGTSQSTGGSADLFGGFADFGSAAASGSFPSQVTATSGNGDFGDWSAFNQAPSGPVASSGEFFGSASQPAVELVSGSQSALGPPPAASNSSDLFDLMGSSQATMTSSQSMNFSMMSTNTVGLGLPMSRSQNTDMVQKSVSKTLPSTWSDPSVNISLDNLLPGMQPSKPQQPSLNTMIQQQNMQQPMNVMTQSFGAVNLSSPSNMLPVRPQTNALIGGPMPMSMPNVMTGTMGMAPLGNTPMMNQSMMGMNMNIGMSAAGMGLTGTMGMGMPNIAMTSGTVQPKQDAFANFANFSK
Chain of UniProt O43529 (O43529 whole entry, looked up): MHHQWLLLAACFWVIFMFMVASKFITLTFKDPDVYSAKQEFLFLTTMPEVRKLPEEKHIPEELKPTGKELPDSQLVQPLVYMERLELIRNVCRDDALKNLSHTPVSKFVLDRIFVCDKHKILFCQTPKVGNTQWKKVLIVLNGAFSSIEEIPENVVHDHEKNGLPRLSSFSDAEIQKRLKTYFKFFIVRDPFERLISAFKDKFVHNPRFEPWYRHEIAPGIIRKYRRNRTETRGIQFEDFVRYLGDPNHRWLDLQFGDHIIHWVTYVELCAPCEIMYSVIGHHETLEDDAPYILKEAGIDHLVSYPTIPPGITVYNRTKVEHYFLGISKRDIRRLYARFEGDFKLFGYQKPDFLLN
Chain of UniProt P11802 (P11802 whole entry, looked up): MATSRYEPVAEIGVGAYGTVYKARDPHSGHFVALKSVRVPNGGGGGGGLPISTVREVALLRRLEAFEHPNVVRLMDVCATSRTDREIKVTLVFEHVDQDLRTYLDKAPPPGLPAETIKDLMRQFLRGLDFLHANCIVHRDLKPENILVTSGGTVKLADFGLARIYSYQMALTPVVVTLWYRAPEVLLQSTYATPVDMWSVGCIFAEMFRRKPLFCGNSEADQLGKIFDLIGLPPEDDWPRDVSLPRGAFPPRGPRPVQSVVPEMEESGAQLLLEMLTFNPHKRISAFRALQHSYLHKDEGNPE
Chain of UniProt Q13111 (Q13111 whole entry, looked up): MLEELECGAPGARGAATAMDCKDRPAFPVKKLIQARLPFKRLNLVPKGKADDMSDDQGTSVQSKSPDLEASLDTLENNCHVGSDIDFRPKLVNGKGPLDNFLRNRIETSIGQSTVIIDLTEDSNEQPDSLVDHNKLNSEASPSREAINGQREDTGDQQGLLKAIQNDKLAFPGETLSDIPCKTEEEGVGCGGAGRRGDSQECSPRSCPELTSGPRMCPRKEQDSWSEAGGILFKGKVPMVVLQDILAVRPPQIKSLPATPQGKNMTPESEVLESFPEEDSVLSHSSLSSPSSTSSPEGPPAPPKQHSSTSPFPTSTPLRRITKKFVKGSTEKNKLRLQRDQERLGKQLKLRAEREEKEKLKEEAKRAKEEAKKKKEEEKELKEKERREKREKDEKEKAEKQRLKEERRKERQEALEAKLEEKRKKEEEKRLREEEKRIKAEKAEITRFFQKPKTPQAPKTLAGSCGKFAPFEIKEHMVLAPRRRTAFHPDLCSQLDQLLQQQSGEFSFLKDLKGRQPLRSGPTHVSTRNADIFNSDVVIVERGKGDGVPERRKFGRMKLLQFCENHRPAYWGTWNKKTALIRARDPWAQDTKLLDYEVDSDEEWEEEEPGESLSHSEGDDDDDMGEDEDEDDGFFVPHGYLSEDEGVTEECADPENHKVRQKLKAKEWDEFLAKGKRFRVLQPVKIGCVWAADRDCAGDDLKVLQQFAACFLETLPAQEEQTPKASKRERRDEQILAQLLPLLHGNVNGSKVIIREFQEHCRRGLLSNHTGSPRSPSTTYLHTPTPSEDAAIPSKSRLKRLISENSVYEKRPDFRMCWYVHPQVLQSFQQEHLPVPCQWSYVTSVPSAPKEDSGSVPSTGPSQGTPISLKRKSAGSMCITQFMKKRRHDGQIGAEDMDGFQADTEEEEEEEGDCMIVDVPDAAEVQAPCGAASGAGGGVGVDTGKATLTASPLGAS

Target | log2 fold change
CASP8 isoform 9 (UniProt Q14790) | -0.151
COX7C (UniProt P15954) | -0.096
CCDC57 (UniProt Q2TAC2) | -0.034
CRTC2 (UniProt Q53ET0) | 0.012
COMMD1 (UniProt Q8N668) | -0.112
C15orf41 (UniProt Q9Y2V0) | -0.2
C6orf120 (UniProt Q7Z4R8) | -0.07
COG2 (UniProt Q14746) | -0.264
CAB39L (UniProt Q9H9S4) | -0.031
CDK19 (UniProt Q9BWU1) | 0.291
CHAF1A (UniProt Q13111) | -0.098
COPS3 isoform 2 (UniProt Q9UNS2) | -0.371
C19orf54 (UniProt Q5BKX5) | -0.091
CCNC (UniProt P24863) | 0.059
CHST11 (UniProt Q9NPF2) | -0.068
CDK16 isoform 2 (UniProt Q00536) | -0.046
CDK4 (UniProt P11802) | 0.094
CDC42SE1 (UniProt Q9NRR8) | -0.341
CHST10 (UniProt O43529) | -0.009
CDCA2 (UniProt Q69YH5) | -0.04
CENPE (UniProt Q02224) | -0.321
CLINT1 isoform 3 (UniProt Q14677) | -0.001
CDKN1B (UniProt P46527) | -0.01
C1D (UniProt Q13901) | 0.007
C22orf39 (UniProt Q6P5X5) | -0.207
CRTC1 isoform 2 (UniProt Q6UUV9) | -0.11
CHPT1 (UniProt Q8WUD6) | -1.09 (active)

compound: Cc1ccc(NC(=O)c2ccc(CN3CC[C@H](N(C)C)C3)c(C(F)(F)F)c2)cc1Nc1nccc(-c2cncnc2)n1 [bafetinib]; test: as above
Method in brief: as §1

Target | log2 fold change
CASP8 isoform 9 (UniProt Q14790) | 0.072
COX7C (UniProt P15954) | -0.066
CCDC57 (UniProt Q2TAC2) | -0.025
CRTC2 (UniProt Q53ET0) | -0.035
COMMD1 (UniProt Q8N668) | -0.162
C6orf120 (UniProt Q7Z4R8) | -0.145
CAB39L (UniProt Q9H9S4) | -0.055
CHAF1A (UniProt Q13111) | -0.154
COPS3 isoform 2 (UniProt Q9UNS2) | -0.19
CAV2 (UniProt P51636) | -1.25 (active)
CMTM3 (UniProt Q96MX0) | 0.05
COX7B (UniProt P24311) | 0.109
CCNC (UniProt P24863) | 0.031
CDK17 isoform 2 (UniProt Q00537) | 0.117
CHST11 (UniProt Q9NPF2) | -0.01
CDK16 isoform 2 (UniProt Q00536) | 0.038
CDK4 (UniProt P11802) | 0.022
CDC42SE1 (UniProt Q9NRR8) | -0.37
CHST10 (UniProt O43529) | -0.036
CENPE (UniProt Q02224) | 0.143
CEP128 (UniProt Q6ZU80) | -0.186
CNN3 (UniProt Q15417) | 0.02
CLINT1 isoform 3 (UniProt Q14677) | 0.024
CDKN1B (UniProt P46527) | -0.001
C1D (UniProt Q13901) | -0.026
C22orf39 (UniProt Q6P5X5) | -0.04
CRTC1 isoform 2 (UniProt Q6UUV9) | 0.021
CLN5 (UniProt O75503) | -0.945 (active)
